Hits are enriched below; roughly 1.7% of the tested compounds scored in any of these assays.
TLR9-MyD88 inh – inhibitors of human TLR9-MyD88 binding; inhibition, % at 4.98 µM; hit rate 0.21% among 340,000; CHO BLA complementation TLR9-MyD88, CCF4 FRET ratio; AID 504734;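 active means inhibition above the mean over all tested compounds plus 3 SD, cut at about 21% in these data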;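 further: 0% = DMSO only wells and 100% = clavulanate BLA inhibitor control wells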
TLR4-MyD88 BLA – TLR4-MyD88 interaction inhibition in cells; hit rate 0.18% among 200,000; inhibition, % at 8.4 µM; O00206+Q99836; HeLa CL3-4 TLR4/MyD88 BLA complementation, FRET ratio; in the data active means inhibition above about 25%;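 further: 0% = vehicle and 100% = reference inhibitor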
Myeloid diff 2 – myeloid differentiation induction. hit rate 1% among 360,000. AID 624256. ER-HoxA9 myeloid progenitors, lysozyme-GFP differentiation, flow cytometry. calls only at 10 µM;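 active means normalized GFP-positive differentiation at or above the plate's own cutoff, the solvent-only control mean plus 3 SD; inconclusive means no clear call, values can overlap the other calls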;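 further: cells exposed to compound for four days before flow analysis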
NOD2 RIPK2 PPI – blocks binding of human NOD2 to RIPK2. O43353. CHO BLA complementation NOD2-RIPK2, CCF4 ratio. inhibition, % at 4.98 µM. hit rate 0.38% among 360,000; in the data active means inhibition above about 21%;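 further: 0% = vehicle only and 100% = reference blocker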
Target sequence (O43353 whole entry, looked up): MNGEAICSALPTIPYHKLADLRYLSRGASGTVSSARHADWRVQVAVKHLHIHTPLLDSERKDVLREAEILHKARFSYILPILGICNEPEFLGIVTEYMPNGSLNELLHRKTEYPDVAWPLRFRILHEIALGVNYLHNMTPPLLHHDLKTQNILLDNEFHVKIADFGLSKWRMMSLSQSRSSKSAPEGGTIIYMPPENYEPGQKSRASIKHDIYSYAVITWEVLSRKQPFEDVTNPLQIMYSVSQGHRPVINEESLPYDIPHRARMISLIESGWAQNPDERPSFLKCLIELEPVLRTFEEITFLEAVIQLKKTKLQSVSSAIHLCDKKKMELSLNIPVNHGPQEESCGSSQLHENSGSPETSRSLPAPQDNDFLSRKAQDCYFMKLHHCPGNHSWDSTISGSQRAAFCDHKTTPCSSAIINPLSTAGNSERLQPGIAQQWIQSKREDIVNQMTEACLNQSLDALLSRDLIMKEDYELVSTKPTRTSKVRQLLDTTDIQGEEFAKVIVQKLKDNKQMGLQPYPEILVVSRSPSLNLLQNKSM
ABCB6 inh 2 – inhibitors of human ABC transporter ABCB6; Q9NP58; K562-ABCB6 porphyrin accumulation, flow cytometry, 1 h; hits give low values; fluorescence ratio to DMSO, % at 10 µM; hit rate 0.19% among 360,000;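 active means fluorescence ratio to DMSO below 75%, the collection mean minus 3 SD; inconclusive means too few cells collected in the well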;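 further: signal is porphyrin accumulated inside mitochondria; 100% equals median channel fluorescence of DMSO control wells; lower ratio means ABCB6 inhibition with less porphyrin fluorescence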
TLR9-MyD88 conf – TLR9-MyD88 interaction inhibition, confirmation; shares compounds with TLR9-MyD88 inh; CHO TLR9/MyD88 BLA complementation, CCF4 FRET ratio; inhibition, % at 4.98 µM; hit rate 51% among 680;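 active means mean inhibition across three repeats above about 21% taken from the earlier screen, limit read from the data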;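 further: blue over green emission ratio reports constitutive TLR9 MyD88 association via BLA complementation; 0% = DMSO vehicle wells and 100% = clavulanate BLA inhibitor wells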
BLA counter-1 – counter-screen for TLR9-MyD88 inhibitors: non-selective beta-lactamase inhibitors. inhibition, % at 4.98 µM. hit rate 7% among 680. shares compounds with TLR9-MyD88 inh. CHO-BLA cells, CCF4 FRET ratio, BLA reporter;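 active means mean inhibition above a 50% cutoff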;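 further: counterscreen of TLR9-MyD88 hits on CMV-driven BLA in CHO-K1 cells; 0% = DMSO alone and 100% = clavulanate blocking BLA; higher means less blue over green ratio so more BLA blockade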
TLR9 CHO cytotox – CHO cell toxicity counter-screen for TLR9-MyD88 inhibitors. shares compounds with TLR9-MyD88 inh. TLR9-MyD88 CHO cells cytotoxicity, luminescence. inhibition, % at 4.98 µM. hit rate 39% among 680. AID 588336; in the data active means inhibition above about 11%
NOD2 RIPK2 conf – NOD2-RIPK2 interaction inhibition confirmed | shares compounds with NOD2 RIPK2 PPI | CHO cells, NOD2-RIPK2 BLA complementation, CCF4 FRET | inhibition, % at 4.98 µM | hit rate 70% among 1,200 | AID 624370;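 active means mean inhibition across replicates above a set limit taken from the earlier primary screen, cut at about 21% in these data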;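 further: 0% = DMSO-only wells and the high end = clavulanate BLA-blocked wells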
BLA counter-2 – NOD2-RIPK2 counterscreen BLA reporter activity | shares compounds with NOD2 RIPK2 PPI | hit rate 57% among 1,200 | CHO BLA reporter, CCF4 FRET ratio | inhibition, % at 4.98 µM;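 active means mean inhibition above the low-control mean inhibition plus three low-control SD, cut at about 11% in these data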;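 further: 0% = DMSO only wells and 100% = clavulanate high control wells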
* marks the source's active call; other numbers are inactive results; i = inactive; ? = inconclusive; . = no result given; + = active, no number.

SMILES	TLR9-MyD88 inh	TLR4-MyD88 BLA	Myeloid diff 2	NOD2 RIPK2 PPI	ABCB6 inh 2	TLR9-MyD88 conf	BLA counter-1	TLR9 CHO cytotox	NOD2 RIPK2 conf	BLA counter-2
O=C(CSc1nc(=O)n2ccccc2n1)Nc1ccc2c(c1)OCO2	3	.	i	-8	101	.	.	.	.	.
CCCCn1c(NC(=O)c2ccc(Br)o2)c(S(=O)(=O)c2ccccc2)c2nc3ccccc3nc21	-6	7	i	-5	106	.	.	.	.	.
Cc1ccc(/C=N\NC(=O)CC(=O)NCCc2ccccc2)cc1	-2	.	i	-4	103	.	.	.	.	.
COc1ccc(CNC(=O)CSc2ncnc3nc[nH]c23)cc1	0	-12	i	-1	106	.	.	.	.	.
CCC1(c2ccc(F)cc2)NC(=O)N(CC(=O)N2CCN(S(=O)(=O)c3ccc(Cl)cc3)CC2)C1=O (centres undefined)	-4	.	i	1	101	.	.	.	.	.
Cc1ccc(S(=O)(=O)N2CCOCC2)cc1C(=O)NCc1ccccc1CN1CCCC1	-7	.	i	4	89	.	.	.	.	.
CCOc1ccc(NC(=O)C2CSC(c3ccncc3)=N2)cc1 (centres undefined)	-1	7	i	0	103	.	.	.	.	.
C(=N\Nc1nc2ccccc2[nH]1)/c1ccccn1	-7	-18	i	0	100	.	.	.	.	.
COc1ccc(C2=CC(c3ccc(OC)c(OC)c3)n3nnnc3N2)c(OC)c1 (centres undefined)	39*	4	i	44*	157	21*	26	8	3	7
Cc1cccc(N2C(=O)c3cccc4c(N)ccc(c34)C2=O)c1	32*	.	i	35*	102	19	20	1	37*	44*
O=S1(=O)c2ccc(Br)cc2N2CC[C@H](C2)N1Cc1ccc(Cl)cc1	-11	.	?	4	101	.	.	.	.	.
CC1CN(c2ccc(Cl)cc2[N+](=O)[O-])CCN1S(C)(=O)=O (centres undefined)	7	-12	i	0	100	.	.	.	.	.
CCCOc1cc(N(CC)CC)ccc1/C=C(/C#N)c1nc2ccc(C)cc2[nH]1	21*	23	?	34*	836	16	17	-5	35*	36*
CCN(CC)c1ccc(C(=C2C=CC(=[N+](CC)CC)C=C2)c2ccccc2)cc1	53*	.	?	41*	86	83*	18	101*	32*	22*
C[C@H](CO)N1C[C@H](C)[C@H](CN(C)S(=O)(=O)c2ccccc2F)OCc2cnnn2CCCC1=O	6	.	i	-9	106	.	.	.	.	.
CC(=NNc1nc2ccccc2o1)c1cc2ccccc2cn1	60*	.	?	43*	273	67*	66*	74*	90*	91*
O=C(c1ccccc1)c1ccccc1N1C(=O)C=CC1=O	33*	.	i	70*	138	26*	5	96*	69*	16*
COc1cc2oc3cc(C#Cc4ccc(N)cc4)ccc3c(=O)c2cc1OC	38*	.	i	26*	101	40*	44	8	54*	58*
Cc1sc(NC(=S)NC(=O)c2ccco2)c(C(N)=O)c1C	-1	-3	i	-2	105	.	.	.	.	.
Cc1ccc(C(=O)N/C(=C/c2ccc(-c3ccc([N+](=O)[O-])cc3)o2)C(=O)NCCCN(C)C)cc1	41*	.	+	48*	218	33*	28	6	57*	55*
Cc1ccccc1Oc1cc(-n2ncc(Cl)c(Cl)c2=O)ncn1	35*	-8	?	26*	60*	38*	24	99*	76*	-3
O=C(c1ccc([N+](=O)[O-])o1)N1CCN(c2nc3c(Cl)cccc3s2)CC1	-6	.	i	3	97	.	.	.	.	.
Cn1cccc1Cc1nnc(SCC(=O)Nc2cccc(F)c2)n1CCc1ccccc1	3	-13	i	-5	102	.	.	.	.	.
C/C(=N\Nc1cc(C(F)(F)F)ccc1Cl)c1ccncc1	-3	.	i	-7	172	.	.	.	.	.
Cc1nnc(N2C(=O)c3cccc4c([N+](=O)[O-])ccc(c34)C2=O)s1	80*	.	i	91*	124	67*	84*	58*	93*	87*
SMILES	TLR9-MyD88 inh	TLR4-MyD88 BLA	Myeloid diff 2	NOD2 RIPK2 PPI	ABCB6 inh 2	TLR9-MyD88 conf	BLA counter-1	TLR9 CHO cytotox	NOD2 RIPK2 conf	BLA counter-2
O=C(CN1C(=O)c2cccc3cccc1c23)Nc1ccccc1C(=O)NCc1ccco1	32*	-4	i	23*	105	8	12	3	22*	22*
CC(=O)Oc1ccc2cc(-c3nc4ccccc4n3C)c(=O)oc2c1	22*	12	i	39*	94	15	42	5	38*	59*
Cc1cc2nc(/C=C/c3nc4cc(C)c(C)cc4[nH]3)[nH]c2cc1C	40*	.	i	25*	104	30*	32	-2	32*	43*
CC(NC(=O)/C(C#N)=C/c1ccc([N+](=O)[O-])o1)c1ccccc1 (centres undefined)	21*	.	?	52*	256	36*	19	99*	51*	34*
CCN(CC)c1ccc(/C=C/c2cc(-c3ccccc3)c3ccccc3n2)cc1	55*	.	+	69*	333	70*	80*	5	80*	86*
COc1ccc(C=Nc2cccc3c(=O)[nH][nH]c(=O)c23)c2ccccc12	-11	-2	i	-6	97	.	.	.	.	.
CCOC(=O)C1=C(CSc2nc(-c3ccccc3)ccc2C#N)OC(N)=C(C#N)C1c1ccccc1 (centres undefined)	32*	19	+	36*	360	6	6	20*	25*	25*
Clc1ccc2nc(N3CCNCC3)nc(-c3ccccc3)c2c1	24*	19	i	37*	95	16	29	-1	38*	52*
Cc1ccc(NC(=O)CSc2nccn2Cc2ccccc2)cc1C	-24	8	i	14	106	.	.	.	.	.
COCCNC(=O)CN(C(=O)CCC(=O)Nc1ccccn1)c1cc(C)ccc1C	-5	.	i	2	98	.	.	.	.	.
COc1ccc2nc(C)cc(NCc3ccc(F)cc3)c2c1	38*	.	+	24*	878	22*	18	30*	45*	44*
COc1ccc(-c2cccc(-c3cc(=O)oc4cc(OC)cc(OC)c34)c2)cc1	7	.	?	3	100	.	.	.	.	.

Source: PubChem BioAssay (several laboratories)
